Results filed as inconclusive are left out. A call without a number means that no potency is given here. Active and inactive are the calls of the source. Unless noted, calls follow the shape of the dose curve; as a rule, active = well fitted curve in the direction sought with a large enough effect in the repeat runs; inconclusive = weak or mixed curves; inactive = no such curve, though single readings can be large; an effect the other way counts as inactive or inconclusive.
How the values were obtained:
[1] = qHTS assay to identify small molecule antagonists of the estrogen receptor alpha (ER-alpha) signaling pathway using the BG1 cell line in the presence of 0.1 nM 17-beta-estradiol - cell viability counter screen (AID 1259241); also: nearly all actives have a fitted effect of over 40% in size; also: potency is read from the fitted curve at half-maximal effect
Procedure, shortened: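 Live-cell protease activity (CellTiter-Fluor fluorescence, 30 min) was read in the same wells after VM7Luc4E2 cells had been exposed to compounds with 0.1 nM 17beta-estradiol for 22 hr at 37C.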

[2] = qHTS assay to identify small molecule antagonists of the androgen receptor (AR) signaling pathway using the MDA cell line in the presence of 0.5 nM R1881 - cell viability counter screen (AID 1259242); also: nearly all actives have a fitted effect of over 45% in size
Procedure, shortened: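 Viability of MDA-kb2 cells was multiplexed with the luciferase AR readout; after 16 hr with compounds and R1881 at 0.5 nM final, CellTiter-Fluor fluorescence was recorded.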

[3] = biological target: Estrogen receptor (Homo sapiens) (UniProt P03372); assay: qHTS assay to identify small molecule antagonists of the estrogen receptor alpha (ER-alpha) signaling pathway using the BG1 cell line in the presence of 0.1 nM 17-beta-estradiol (AID 1259244); also: potency is read from the fitted curve at half-maximal effect; nearly all actives have a fitted effect of over 50% in size
Procedure, shortened: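 Estradiol at 0.1 nM (final) stimulates the endogenous ER-alpha of VM7Luc4E2 cells carrying an ERE-driven luciferase; compounds are co-incubated 22 h at 37C and luciferase output quantified by luminescence.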

[4] = qHTS assay to identify small molecule HDAC inhibitors - cell viability counter screen (AID 1259365); also: series mostly up to about 92 µM; nearly all actives have a fitted effect of over 50% in size
Procedure, shortened: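 HCT-116 (wild type), 1,500 cells/well, overnight 37C/5% CO2; compound in DMSO 2hr; CellTiter-Glo 30min RT; luminescence read.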

[5] = qHTS assay to identify small molecule agonists of the sonic hedgehog signaling (Shh) pathway - cell viability counter screen (AID 1259366); also: nearly all actives have a fitted effect of over 50% in size; also: potency is read from the fitted curve at half-maximal effect
Procedure, shortened: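 CellTiter-Fluor fluorescence read-out, 1 hr at 37C, added after 23hr compound exposure. Cells: 3T3 Gli1-Luc, an NIH/3T3 clone with stably integrated Gli1-Luc reporter, plated 4hr before compound.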

[6] = qHTS assay to identify small molecule antagonists of the sonic hedgehog signaling (Shh) pathway - cell viability counter screen (AID 1259367); also: nearly all actives have a fitted effect of over 55% in size; also: potency is read from the fitted curve at half-maximal effect
Procedure, shortened: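 After a 4 hr settling period, 3T3 Gli1-Luc cells were treated with DMSO-dissolved chemicals and conditioned medium, kept 24 hr at 37C in 5% CO2, and assayed for viability by CellTiter-Fluor fluorescence following 1 hr reagent incubation.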

[7] = qHTS assay to identify small molecule agonists of the sonic hedgehog signaling (Shh) pathway (AID 1259368; calls by dose curve;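 also: NIH/3T3-derived 3T3Gli1-Luc cells carrying a stable Gli1-driven firefly luciferase reporter; series mostly up to about 92 µM; nearly all actives have a fitted effect of over 15% in size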)
Procedure, shortened: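 A Gli1 transcriptional response element controlled firefly luciferase in 3T3Gli1-Luc cells. Compounds and a positive control were added 4 hr after plating, and cells were incubated a further 24 hr at 37 C before luminescence detection.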

[8] = qHTS assay to identify small molecule antagonists of the sonic hedgehog signaling (Shh) pathway (AID 1259369; calls by dose curve; also: nearly all actives have a fitted effect of over 45% in size; also: potency is read from the fitted curve at half-maximal effect)
Procedure, shortened: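 For antagonist detection, the reporter line received test compounds together with conditioned medium, incubated 24hr at 37 C, 5% CO2, then luminescence was recorded following 30min room-temperature luciferase reagent incubation.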

[9] = qHTS assay to identify small molecule antagonists of the estrogen receptor beta (ER-beta) signaling pathway - cell viability counter screen (AID 1259382); also: series mostly up to about 92 µM; nearly all actives have a fitted effect of over 55% in size
Procedure, shortened: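 In this multiplexed counter screen, cells were seeded at 2,000 per well in medium with 2% charcoal-stripped FBS and incubated 6 hr before compound and 1nM final E2 were added. Sixteen hours later, ATP-based luminescence reported viability.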

[10] = biological target: Estrogen receptor (Homo sapiens) (UniProt P03372); assay: qHTS assay to identify small molecule agonists of the estrogen receptor alpha (ER-alpha) signaling pathway in the presence of an antagonist (AID 1259383; calls by dose curve; also: top concentration of the series differs between compounds; nearly all actives have a fitted effect of over 15% in size)
Procedure, shortened: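 Stably transfected VM7Luc4E2 reporter cells, kept 5 days in charcoal-stripped serum, received ICI-182,780 at 10.0nM final before compound addition. Following 22hr incubation at 37C and 5% CO2, luciferase signal was read by luminescence.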

[11] = qHTS assay to identify small molecule agonists or antagonists of the thyroid stimulating hormone receptor (TSHR) signaling pathway - wild type cell line counter screen (AID 1259384; calls by dose curve)
Procedure, shortened: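 Wild-type HEK293 cells were plated 18 h at 37 C/5% CO2, pin-dosed with compound plus Ro20-1724 medium, held 30 min at room temperature, then given cAMP-d2 and anti-cAMP-cryptate; fluorescence was read after 1 h. Fifteen concentrations, triplicate.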

[12] = biological target: Thyrotropin receptor (Homo sapiens) (UniProt P16473); assay: qHTS assay to identify small molecule antagonists of the thyroid stimulating hormone receptor (TSHR) signaling pathway (AID 1259385; calls by dose curve; also: nearly all actives have a fitted effect of over 20% in size)
Procedure, shortened: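 TSHR-HEK293 cells were plated and held 18 h at 37C/5% CO2, then given compound plus Ro20-1724 and stimulated with TSH at 1.5 ng/mL final. After 30 min at room temperature, cAMP was detected with cAMP-d2/anti-cAMP-cryptate (1 h) by fluorescence.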

[13] = qHTS assay to identify small molecule HDAC inhibitors (AID 1259364);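 also: wild-type HCT-116 cells with endogenous class I/II HDAC activity; top concentration of the series differs between compounds; nearly all actives have a fitted effect of over 45% in size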
Procedure, shortened: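 Read-out: luminescence of HDAC-Glo I/II reagent, 30 min RT, reflecting class I/II deacetylase activity in whole HCT-116 cells pre-exposed 2 h to DMSO-dissolved compounds.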

[14] = biological target: Estrogen receptor beta (Homo sapiens) (UniProt Q92731); assay: qHTS assay to identify small molecule agonists of the estrogen receptor beta (ER-beta) signaling pathway (AID 1259377; active = well fitted activation curve with a large enough effect in the signal ratio in the repeat runs, not every such curve was filed as active; the % refers to the signal ratio)
Procedure, shortened: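 Beta-lactamase reporter readout: fluorescence of LiveBLAzer B/G FRET substrate after 2 h at room temperature, following 16 h compound treatment of ER-beta-UAS-bla HEK293T cells at 37C in 2% charcoal-stripped FBS medium.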

[15] = biological target: Estrogen receptor beta (Homo sapiens) (UniProt Q92731); assay: qHTS assay to identify small molecule antagonists of the estrogen receptor beta (ER-beta) signaling pathway (AID 1259378; active = well fitted inhibition curve with a large enough effect in the signal ratio in the repeat runs, not every such curve was filed as active; the % refers to the signal ratio)
Procedure, shortened: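 ER-beta-UAS-bla HEK293T (GripTite) cells in 2% charcoal-stripped FBS medium were preincubated 6 hr at 37C, dosed with compound, then stimulated with 1 nM E2 (final) for 16 hr; beta-lactamase reporter read by B/G FRET fluorescence after 2 hr substrate loading.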

[16] = qHTS assay to identify small molecule agonists of the androgen receptor (AR) signaling pathway in the presence of an antagonist - cell viability counter screen (AID 1259379);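 also: MDA-kb2 human breast cancer cells carrying an MMTV luciferase reporter; series mostly up to about 92 µM; nearly all actives have a fitted effect of over 25% in size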
Procedure, shortened: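 Seed MDA-kb2 at 3,000 cells/well; incubate 5 hr, 37C, 0% CO2. Add nilutamide to 3.0uM final, then pin compounds at 15 concentrations. Incubate 16 hr. Add CellTiter-Fluor at 15 hr, read fluorescence after 1 hr.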

[17] = qHTS assay to identify small molecule agonists of the estrogen receptor beta (ER-beta) signaling pathway - cell viability counter screen (AID 1259380); also: nearly all actives have a fitted effect of over 30% in size
Procedure, shortened: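 CellTiter-Glo read, 30 min RT, same wells as bla assay; cells ER-beta-UAS-bla HEK293T; 16 hr compound, 37C; medium 2% charcoal-stripped FBS.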

[18] = qHTS assay to identify small molecule phospholipidosis (PLD) inducers (AID 1259344; active = well fitted curve in the direction sought with a large enough effect; an effect the other way counts as inactive or inconclusive)
Procedure, shortened: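 HepG2 cells grown on collagen I take up LipidTOX Red while exposed to compound for 24 h; after fixation they are imaged at 20x and pit metrics are extracted.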

[19] = biological target: Androgen receptor (Homo sapiens) (UniProt P10275); assay: qHTS assay to identify small molecule agonists of the androgen receptor (AR) signaling pathway in the presence of an antagonist (AID 1259381; calls by dose curve; also: nearly all actives have a fitted effect of over 15% in size)
Procedure, shortened: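 Test compounds at 15 concentrations were incubated for 16hr with MDA-kb2 reporter cells in presence of 3.0uM nilutamide (final). Signal: ONE-Glo luciferase luminescence.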

Thyrotropin receptor (Homo sapiens), sequence (P16473 whole entry, looked up): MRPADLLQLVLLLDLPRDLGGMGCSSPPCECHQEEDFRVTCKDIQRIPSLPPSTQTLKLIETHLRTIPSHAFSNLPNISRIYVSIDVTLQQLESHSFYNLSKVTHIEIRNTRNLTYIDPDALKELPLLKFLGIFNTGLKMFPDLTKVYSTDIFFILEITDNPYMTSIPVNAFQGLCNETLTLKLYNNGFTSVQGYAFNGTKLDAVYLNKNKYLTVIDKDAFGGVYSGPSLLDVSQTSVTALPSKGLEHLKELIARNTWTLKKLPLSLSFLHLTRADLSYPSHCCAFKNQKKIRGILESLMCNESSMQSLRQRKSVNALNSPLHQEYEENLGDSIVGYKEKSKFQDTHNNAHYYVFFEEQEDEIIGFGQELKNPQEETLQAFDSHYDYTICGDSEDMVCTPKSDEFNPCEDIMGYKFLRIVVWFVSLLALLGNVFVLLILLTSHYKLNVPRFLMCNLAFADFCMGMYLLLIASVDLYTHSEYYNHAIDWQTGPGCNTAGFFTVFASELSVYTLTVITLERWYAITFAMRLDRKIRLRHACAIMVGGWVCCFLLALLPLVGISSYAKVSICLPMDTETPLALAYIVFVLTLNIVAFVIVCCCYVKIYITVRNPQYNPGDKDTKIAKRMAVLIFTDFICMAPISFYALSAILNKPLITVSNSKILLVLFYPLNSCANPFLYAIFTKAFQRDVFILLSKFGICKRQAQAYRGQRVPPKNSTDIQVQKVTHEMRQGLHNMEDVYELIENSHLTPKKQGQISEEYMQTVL
Estrogen receptor beta (Homo sapiens), sequence (Q92731 whole entry, looked up): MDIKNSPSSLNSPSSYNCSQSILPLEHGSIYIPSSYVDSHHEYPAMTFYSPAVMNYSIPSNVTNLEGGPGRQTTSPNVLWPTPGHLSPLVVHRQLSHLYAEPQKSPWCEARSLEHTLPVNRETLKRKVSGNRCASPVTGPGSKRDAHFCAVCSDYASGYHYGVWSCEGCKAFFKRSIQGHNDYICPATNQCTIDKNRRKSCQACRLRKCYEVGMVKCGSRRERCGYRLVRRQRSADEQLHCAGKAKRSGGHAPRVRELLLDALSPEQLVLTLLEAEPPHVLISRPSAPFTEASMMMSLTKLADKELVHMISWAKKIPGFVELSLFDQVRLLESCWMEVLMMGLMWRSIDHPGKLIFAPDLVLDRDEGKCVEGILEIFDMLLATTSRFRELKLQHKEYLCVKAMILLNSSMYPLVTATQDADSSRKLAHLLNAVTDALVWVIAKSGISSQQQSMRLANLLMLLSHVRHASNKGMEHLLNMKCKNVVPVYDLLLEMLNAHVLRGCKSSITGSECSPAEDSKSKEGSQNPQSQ
Estrogen receptor (Homo sapiens), sequence (P03372 whole entry, looked up): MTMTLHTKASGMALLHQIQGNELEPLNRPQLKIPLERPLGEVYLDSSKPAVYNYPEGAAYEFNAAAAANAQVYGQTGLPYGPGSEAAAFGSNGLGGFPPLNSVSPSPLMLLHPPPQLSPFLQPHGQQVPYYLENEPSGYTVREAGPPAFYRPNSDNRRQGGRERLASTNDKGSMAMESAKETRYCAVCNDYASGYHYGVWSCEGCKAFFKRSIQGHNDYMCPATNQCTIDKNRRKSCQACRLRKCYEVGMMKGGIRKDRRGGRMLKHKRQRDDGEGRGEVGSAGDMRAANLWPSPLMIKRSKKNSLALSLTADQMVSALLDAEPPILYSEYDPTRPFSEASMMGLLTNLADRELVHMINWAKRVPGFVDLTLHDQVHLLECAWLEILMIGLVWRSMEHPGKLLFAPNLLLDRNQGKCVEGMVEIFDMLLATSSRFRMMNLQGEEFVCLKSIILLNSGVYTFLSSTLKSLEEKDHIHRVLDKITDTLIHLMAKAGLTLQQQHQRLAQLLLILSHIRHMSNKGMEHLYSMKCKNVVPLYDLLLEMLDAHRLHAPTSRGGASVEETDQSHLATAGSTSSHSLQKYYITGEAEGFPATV
Androgen receptor (Homo sapiens), sequence (P10275 whole entry, looked up): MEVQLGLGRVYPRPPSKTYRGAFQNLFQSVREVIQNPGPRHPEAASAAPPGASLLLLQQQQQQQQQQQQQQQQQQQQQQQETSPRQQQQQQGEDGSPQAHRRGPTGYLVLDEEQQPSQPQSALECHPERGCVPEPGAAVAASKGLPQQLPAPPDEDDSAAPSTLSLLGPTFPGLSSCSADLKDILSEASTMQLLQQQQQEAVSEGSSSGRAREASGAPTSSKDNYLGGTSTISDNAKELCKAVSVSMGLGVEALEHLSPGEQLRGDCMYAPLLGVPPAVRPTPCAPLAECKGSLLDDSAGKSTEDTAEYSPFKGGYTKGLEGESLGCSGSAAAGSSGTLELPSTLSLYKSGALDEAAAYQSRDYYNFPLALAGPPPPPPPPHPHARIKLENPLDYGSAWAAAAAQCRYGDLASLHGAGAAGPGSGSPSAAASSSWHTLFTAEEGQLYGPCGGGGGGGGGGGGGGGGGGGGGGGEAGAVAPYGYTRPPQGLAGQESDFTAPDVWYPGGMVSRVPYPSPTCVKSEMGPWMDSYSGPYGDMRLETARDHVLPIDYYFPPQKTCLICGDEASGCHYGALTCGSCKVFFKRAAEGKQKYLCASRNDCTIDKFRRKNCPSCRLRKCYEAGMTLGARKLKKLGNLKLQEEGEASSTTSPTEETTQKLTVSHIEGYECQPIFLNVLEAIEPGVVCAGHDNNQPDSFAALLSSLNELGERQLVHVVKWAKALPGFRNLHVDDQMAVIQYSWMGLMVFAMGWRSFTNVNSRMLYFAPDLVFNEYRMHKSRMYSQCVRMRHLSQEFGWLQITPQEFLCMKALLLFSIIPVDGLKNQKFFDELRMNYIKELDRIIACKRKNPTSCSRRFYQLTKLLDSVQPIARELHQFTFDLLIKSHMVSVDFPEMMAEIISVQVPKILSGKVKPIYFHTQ

Compound	Potency [1]	Potency [2]	Potency [3]	Potency [4]	Potency [5]	Potency [6]	Potency [7]	Potency [8]	Potency [9]	Potency [10]	outcome [11]	Potency [12]	Potency [13]	Potency [14]	Potency [15]	Potency [16]	Potency [17]	Potency [18]	Potency [19]
Nc1ccccc1O	53.8 µM (active)	inactive	30.2 µM (active)	inactive	24 µM (active)	19.1 µM (active)	inactive	6.77 µM (active)	inactive	inactive	inactive	inactive	–	–	–	–	–	–	–
CC(C)CCCCCCCCCCCCCCC(=O)O	inactive	inactive	–	inactive	inactive	inactive	inactive	inactive	inactive	–	–	–	inactive	inactive	inactive	inactive	–	–	–
CCCCN(CCCC)C(=O)N(CCCC)CCCC	inactive	inactive	–	inactive	inactive	inactive	inactive	inactive	inactive	–	inactive	–	inactive	inactive	inactive	inactive	–	–	–
CCN(C(=O)c1cc(C)cc(OC[C@H](C)Nc2ccncc2)c1)C(C)C	inactive	inactive	–	inactive	inactive	inactive	inactive	–	inactive	–	inactive	inactive	inactive	–	–	inactive	inactive	–	–
Cc1onc(-c2c(Cl)cccc2Cl)c1C(=O)N[C@@H]1C(=O)N2[C@@H]1SC(C)(C)[C@@H]2C(=O)O	inactive	inactive	–	inactive	inactive	inactive	inactive	inactive	inactive	–	inactive	inactive	inactive	–	–	inactive	inactive	inactive	inactive
CC(C)OC(=O)c1cc2c(OCC(O)CNC(C)(C)C)cccc2[nH]1 (stereo not drawn)	inactive	inactive	–	inactive	–	inactive	inactive	2.66 µM (active)	–	–	–	inactive	inactive	inactive	inactive	inactive	–	–	inactive
NC(=O)CC[C@@H]1NC(=O)[C@H](Cc2ccccc2)NC(=O)[C@H](Cc2ccc(O)cc2)NC(=O)CCSSC[C@@H](C(=O)N2CCC[C@H]2C(=O)N[C@@H](CCCN=C(N)N)C(=O)NCC(N)=O)NC(=O)[C@H](CC(N)=O)NC1=O	inactive	inactive	–	inactive	inactive	inactive	inactive	–	–	–	inactive	inactive	inactive	–	–	inactive	inactive	inactive	–
Cc1ccc(O)c(C(C)(C)C)c1	inactive	inactive	–	inactive	inactive	inactive	inactive	–	–	–	inactive	inactive	inactive	–	–	inactive	–	–	–

— PubChem BioAssay (Tox21)
